Records with an inconclusive call do not appear. The source made the active and inactive calls. Unless noted, calls come from the whole dose curve; as a rule, active = well fitted curve in the direction sought with a large enough effect; inconclusive = small, poorly fitted or top-dose-only effect, or another doubt; inactive = no such curve, though single readings can be large; an effect the other way counts as inactive or inconclusive.

Assay [1] is described as follows: P-glycoprotein substrates identified in KB-8-5-11 adenocarcinoma cell line, qHTS therapeutic library screen (AID 1346987). Note: potency is the fitted concentration of half-maximal effect; nearly all actives have a fitted effect of over 65% in size. The method, boiled down: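 In this qHTS, P-gp-rich KB-8-5-11 cells received library compounds across a concentration range. Viability was quantified by luminescence after 72 h at 37 degree C.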
In general terms: qHTS replaces the single test concentration by a dilution series.

Assay [2] in a line: qHTS to identify inhibitors of the type 1 interferon - major histocompatibility complex class I in skeletal muscle: primary screen against the NCATS Mechanism Interrogation Plate v5.0 (MIPE) Libary (AID 1347411).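 Note: plate controls were vehicle for no effect and reference inhibitor for full effect; nearly all actives have a fitted effect of over 65% in size.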 The method, boiled down: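 HLA-B HiBit myoblasts, dexamethasone-free medium + 4 ng/ml IFN-b, 24 h compound, 11-pt 1:3 from 46 uM final. Readout: Nano-Glo HiBiT lytic luminescence after 10 min lysis, RT.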

Assay [3] has as its target Glutathione peroxidase 1 (Homo sapiens) (UniProt P07203). The experiment in a line: Primary qHTS Assay for Inhibitors of Recombinant Selenoprotein Glutathione Peroxidase 1 (GPX1) (AID 1845191). Note: nearly all actives have a fitted effect of over 65% in size. Put shortly:
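GPX1 10 nM, GR 100 nM, GSH 1 mM, NADPH 0.5 mM, CHP 0.5 mM (final). 30-min cpd preincubation, RT. Ex340/Em450 read t=0, t=15 min.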

Assay [4] in a line: qHTS drug screen for cell cycle checkpoint inhibitors in PARPi-resistant BRCA-mutant ovarian cancer cell lines. (AID 1963452; calls by dose curve). As to conditions: PEO1/OlaR viability, CellTiter-Glo luminescence, 96 h, stronger effect = lower value. The method, boiled down:
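PEO1, PEO4 and PEO1/OlaR ovarian cancer cells, 600 per well, exposed 96 h at 37C to a dilution series. Viability read by CellTiter-Glo luminescence, normalized to DMSO and empty wells; activity summarized as Z-AUC.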

Chain of Glutathione peroxidase 1 (Homo sapiens) (P07203 whole entry, looked up): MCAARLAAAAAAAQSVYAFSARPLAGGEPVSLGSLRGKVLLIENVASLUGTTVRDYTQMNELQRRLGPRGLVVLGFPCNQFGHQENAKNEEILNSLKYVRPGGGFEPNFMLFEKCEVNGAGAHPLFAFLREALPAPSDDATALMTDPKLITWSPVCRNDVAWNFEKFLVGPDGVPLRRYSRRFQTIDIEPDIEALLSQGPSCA

In the case of `Cc1ccc2cc(-c3c(C)ccc(C(=O)c4c(-c5ccccc5)n(C)n(-c5ccccc5)c4=O)c3N)ccc2n1`, in assay [1], the Potency is 16.4 µM (active). The Potency result in assay [2] and in assay [3] was “inactive” each time. Moreover, the Z-AUC is -0.557 (inactive) in assay [4], -0.233 in assay [4] (measured here: PEO1 parental Z-AUC) and -0.0214 in assay [4] (measured here: PEO4 Z-AUC).

The record behind these values is PubChem BioAssay (NCATS).
